What all share (test): NCI-60 one-dose screen, 48 h (100 = growth as untreated, 0 = no growth, -100 = all killed)
The test system of experiment [1] is MOLT-4 leukemia. The conditions noted are these: 10 µM unless noted.
For experiment [2], the system named is SR leukemia.
Experiment [3] has as its system OVCAR-8 ovarian. The conditions noted are these: 10 µM unless noted.
For experiment [4], the system named is OVCAR-5 ovarian.
Experiment [5] relates to SK-OV-3 ovarian.
Experiment [6] concerns IGROV1 ovarian.
Experiment [7] relates to OVCAR-3 ovarian.
For experiment [8], the system named is NCI/ADR-RES ovarian.
The subject of experiment [9] is T-47D breast.
Experiment [10] relates to BT-549 breast.
For experiment [11], the system named is MDA-MB-435 melanoma.
For experiment [12], the system named is SW-620 colon.
The subject of experiment [13] is HCT-116 colon.
Experiment [14] has as its system HCC-2998 colon.
The subject of experiment [15] is KM12 colon.
Experiment [16] relates to OVCAR-4 ovarian.
The test system of experiment [17] is HS 578T breast.
Experiment [18] relates to MCF7 breast. The conditions noted are these: 10 µM unless noted.
Experiment [19] concerns RPMI-8226 leukemia.

Each structure is given as a SMILES string. Where “and” joins values, the source holds several entries; their conditions need not be identical. Equal values may be shown once. The panel holds about 83,000 compounds, 20% with a hit somewhere; the sample as a whole holds those more often.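 Each cell line was grown in a 96-well plate and treated with one concentration of compound for 48 hours. Values below 10 were considered active.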 Values without a mark were called inactive. Calls of active or inactive are those of the source.

For `CC1(C)C2CCC1(CS(=O)(=O)O)C(=O)C2` (centres undefined), the growth in [1] was 112% and 110%; in experiment [2] (10 µM unless noted), 105% and 117%; in [3], 99.7% and 103%; in experiment [4] (10 µM unless noted), 91.9% and 101%; in experiment [5] (10 µM unless noted) it was 98.4% and 115%; in [6] (10 µM unless noted), 86.8% and 115%. For the same compound, the growth was 102% and 114% in experiment [7] (10 µM unless noted); 104% and 112% in [8] (10 µM unless noted); 87.1% and 115% in experiment [9] (10 µM unless noted); 95.3% and 94.8% in experiment [10] (10 µM unless noted); 96.1% and 105% in experiment [11] (10 µM unless noted); 99% and 111% in [12] (10 µM unless noted). Further, the growth in experiment [13] (10 µM unless noted) is 97.9% and 101%; in experiment [14] (10 µM unless noted), 92.2% and 133%; in experiment [15] (10 µM unless noted) it was 101% and 104%.

With `O=[N+]([O-])c1cc(Cl)c(Cl)c([N+](=O)[O-])c1Cl`, the growth in [1] is 13.3%; in experiment [2] (10 µM unless noted) it was 11.2%; in experiment [3] it was 38.9%; in [16] (10 µM unless noted), 29.3%; in [5] (10 µM unless noted), 105%; in experiment [6] (10 µM unless noted) it was 28.9%. Besides, the growth in experiment [7] (10 µM unless noted) was 10%; in experiment [17] (10 µM unless noted) it was 106%; in experiment [8] (10 µM unless noted) it was 80%; in experiment [9] (10 µM unless noted) it was 0.463% (active); in [10] (10 µM unless noted), 96.8%; in experiment [11] (10 µM unless noted) it was 89.3%. The growth was -61.9% (active) in [12] (10 µM unless noted); 20.1% in experiment [18]; -77.1% (active) in experiment [13] (10 µM unless noted); 109% in [14] (10 µM unless noted); 26% in experiment [15] (10 µM unless noted).

For `N#CC(C#N)=Cc1cccc(F)c1`, the growth in [1] is 97.9%; in experiment [19] (10 µM unless noted), 103%; in [3], 107%; in experiment [4] (10 µM unless noted) it was 98.4%; in experiment [16] (10 µM unless noted) it was 110%; in [5] (10 µM unless noted), 105%. The growth in experiment [6] (10 µM unless noted) was 112%; in experiment [7] (10 µM unless noted), 109%; in [17] (10 µM unless noted), 101%; in [8] (10 µM unless noted), 107%; in [9] (10 µM unless noted), 105%; in experiment [10] (10 µM unless noted), 111%. In addition, the growth is 107% in experiment [11] (10 µM unless noted); 109% in [12] (10 µM unless noted); 101% in experiment [18]; 108% in experiment [13] (10 µM unless noted); 110% in experiment [14] (10 µM unless noted); 108% in experiment [15] (10 µM unless noted).

`Cn1cc(C(=O)C[n+]2ccccc2)c2ccccc21`: the growth in [1] is 103%; in experiment [19] (10 µM unless noted), 98.2%; in experiment [3], 114%; in experiment [4] (10 µM unless noted), 105%; in experiment [16] (10 µM unless noted), 90.4%; in experiment [5] (10 µM unless noted) it was 101%. The growth is 103% in [6] (10 µM unless noted); 109% in [7] (10 µM unless noted); 96.8% in [17] (10 µM unless noted); 100% in [8] (10 µM unless noted); 86.9% in [9] (10 µM unless noted); 95.3% in experiment [10] (10 µM unless noted). The growth in experiment [11] (10 µM unless noted) is 105%; in experiment [12] (10 µM unless noted) it was 106%; in experiment [13] (10 µM unless noted), 97.5%; in experiment [14] (10 µM unless noted) it was 106%; in experiment [15] (10 µM unless noted), 91.5%.

In the case of `O=C(O)CCCc1ccc(N(CCCl)CCCl)cc1`, the growth in experiment [2] (10 µM) was 44.8% and 19.5%; in [2] (75 µM), 5.82% (active); in [19] (10 µM), 84.4% and 90.7%; in [19] (75 µM) it was 7.4% (active); in experiment [3] it was 87.5%; in experiment [4] (10 µM), 97.7% and 81.1%. The growth in experiment [4] (75 µM) is 66.4%; in experiment [16] (10 µM), 102% and 107%; in experiment [16] (75 µM) it was 83.2%; in experiment [5] (10 µM) it was 101% and 108%; in experiment [5] (75 µM), 59.8%; in [6] (10 µM), 80.2%. The growth in [6] (75 µM) was 50.9%; in experiment [7] (10 µM), 111% and 108%; in experiment [7] (75 µM), 18.9%; in [17] (10 µM), 120% and 113%; in [17] (75 µM) it was -4.49% (active); in [8] (10 µM), 96.3% and 89%. The growth is 31% in experiment [8] (75 µM); 87.2% and 74.8% in experiment [9] (10 µM); 27.3% in [9] (75 µM); 86.7% and 96.5% in [10] (10 µM); 11.7% in experiment [10] (75 µM); 102% and 97.9% in experiment [11] (10 µM). Further, the growth is 38.8% in experiment [11] (75 µM); 86.5% and 82.8% in experiment [12] (10 µM); 51.3% in [12] (75 µM); 84.4% and 87% in experiment [13] (10 µM); 32.1% in experiment [13] (75 µM); 85.1% and 87.7% in experiment [14] (10 µM). In addition, the growth was 6.85% (active) in [14] (75 µM); 105% and 98% in experiment [15] (10 µM); 65.3% in experiment [15] (75 µM).

On to `C[C@]12CC[C@@H](OC(=O)N(CCCl)N=O)C[C@@H]1CC[C@@H]1[C@@H]2CC[C@]2(C)C(=O)CC[C@@H]12`, for which the growth is 29.1% in experiment [1]; 58.1% in experiment [3]; 114% in experiment [4] (10 µM unless noted); 73% in [16] (10 µM unless noted); 21.2% in experiment [5] (10 µM unless noted); -13.9% (active) in [6] (10 µM unless noted). Besides, the growth in experiment [7] (10 µM unless noted) was 64.1%; in [17] (10 µM unless noted) it was 81.6%; in experiment [8] (10 µM unless noted) it was 42.9%; in [9] (10 µM unless noted), 33.8%; in experiment [10] (10 µM unless noted) it was 76.8%; in experiment [11] (10 µM unless noted), 64.5%. The growth in experiment [12] (10 µM unless noted) is 52.9%; in experiment [18] it was 29.9%; in [13] (10 µM unless noted), 47.5%; in [14] (10 µM unless noted), 53.6%; in experiment [15] (10 µM unless noted), 24.5%.

For `COc1ccc(N)cc1OC`, the growth in experiment [1] was 112%; in experiment [19] (10 µM unless noted), 104%; in experiment [3], 115%; in experiment [4] (10 µM unless noted), 104%; in [16] (10 µM unless noted), 96.8%; in experiment [5] (10 µM unless noted), 113%. Further, the growth in experiment [6] (10 µM unless noted) was 107%; in experiment [7] (10 µM unless noted) it was 108%; in [17] (10 µM unless noted), 116%; in [8] (10 µM unless noted), 107%; in experiment [9] (10 µM unless noted), 100%; in experiment [10] (10 µM unless noted) it was 99.8%. Also, the growth was 103% in experiment [11] (10 µM unless noted); 109% in experiment [12] (10 µM unless noted); 103% in [13] (10 µM unless noted); 111% in [14] (10 µM unless noted); 100% in experiment [15] (10 µM unless noted).

The values are drawn from PubChem BioAssay (NCI).
